Results filed as inconclusive are left out. The source made the active and inactive calls. The call rests on the fitted dose curve; in most records, active means well fitted curve in the direction sought with a large enough effect; inconclusive means small, poorly fitted or top-dose-only effect, or another doubt; inactive means no such curve, though single readings can be large; an effect the other way counts as inactive or inconclusive.
Legend:
[1] = MultiTox-Fluor Cytotoxicity Assay - LYMP1-002 - Dead Cells (AID 960);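 further: cells exposed to compound for 16 h at 37 °C; nearly all actives have a fitted effect of over 60% in size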
Summary of the method: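 Concentration-dependent increases in membrane-leaked protease activity are quantified in LYMP1-002 cells after 16 hr treatment; values are normalized against DMSO and tetraoctylammonium bromide (15 uM) controls and AC50 derived by Hill modeling.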

[2] = MultiTox-Fluor Cytotoxicity Assay - LYMP1-003 - Dead Cells (AID 961);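 further: cells exposed to compound for 16 h at 37 °C; nearly all actives have a fitted effect of over 70% in size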
Summary of the method: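 Human lymphoblastoid LYMP1-003 cells (2500/well) were treated with compounds for 16 hr at 37 C in complete medium. Dead-cell protease release was read by bis-AAF-R110 fluorescence (Ex/Em 485/520). AC50 came from Hill fits, normalized to DMSO and 15 uM tetraoctylammonium bromide.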

[3] = MultiTox-Fluor Cytotoxicity Assay - LYMP1-003 - Live Cells (AID 962);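 further: cells exposed to compound for 16 hours at 37 °C; cytotoxic hits lower the live-cell protease signal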
Summary of the method: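 Human lymphoblastoid line LYMP1-003 in complete culture medium, treated 16 hr with titrated compounds. Viable cells quantified via cell-permeant GF-AFC substrate fluorescence; AC50 derived by Hill fitting.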

[4] = Cell Viability - LYMP1-003 - Assay at 24 hr (AID 963)
Summary of the method: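 The lymphoblastoid line was treated with titrated compounds for 24 hours, and viable cell number estimated from luciferase-based ATP luminescence.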

[5] = Cell Viability - LYMP1-003 - Assay at 40 hr (AID 964); further: series mostly up to about 92 µM; nearly all actives have a fitted effect of over 60% in size
Summary of the method: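 Acute toxicity is scored as a concentration-dependent loss of intracellular ATP in LYMP1-003 cells (2500/well, complete medium) after 40 hr at 37 C, measured by CellTiter-Glo luminescence; AC50 values derive from standard Hill modelling.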

[6] = Cell Viability - LYMP2-003 (AID 965);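 further: cells exposed to compounds for 24 h before reading; nearly all actives have a fitted effect of over 50% in size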
Summary of the method: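 Acute cytotoxicity is scored as a concentration-dependent drop in intracellular ATP, measured by luciferase luminescence in human lymphoblastoid cells treated for 24 hours at 37 C. AC50 values derive from Hill-equation modelling.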

[7] = Cell Viability - LYMP2-004 (AID 966); further: nearly all actives have a fitted effect of over 65% in size
Summary of the method: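 Viable-cell number estimated from ATP luminescence (CellTiter-Glo) in 2500 human lymphoblastoid cells/well after 24 hr at 37 C with compound. AC50 fitted to the standard Hill equation.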

[8] = Cell Viability - LYMP2-009 (AID 968); further: series mostly up to about 92 µM; nearly all actives have a fitted effect of over 55% in size
[9] = Cell Viability - LYMP2-011 (AID 969); further: nearly all actives have a fitted effect of over 60% in size
Summary of the method: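 Cells seeded at 2500 per well rest 5 hr before compound addition, then incubate 24 hr at 37 C. CellTiter-Glo reagent is added for 30 min at room temperature before luminescence detection.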

[10] = Cell Viability - LYMP2-013 (AID 970); further: series mostly up to about 92 µM; nearly all actives have a fitted effect of over 55% in size
Summary of the method: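 In complete culture medium, human lymphoblastoid cells were dosed for 24 hr at 37 C, with tetraoctylammonium bromide (6.4pM to 92 uM) as positive control. Viability reflects luciferase-based ATP signal; AC50 derived from concentration-response curves.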

[11] = Cell Viability - LYMP2-015 (AID 971); further: nearly all actives have a fitted effect of over 55% in size
Summary of the method: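 AC50 values reflect Hill-model fits of ATP-based luminescence (CellTiter-Glo) from a human lymphoblastoid line, 2500 cells/well, treated 24 hr at 37 C.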

[12] = Cell Viability - LYMP2-017 (AID 972);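 further: series mostly up to about 92 µM; cells exposed to compound for 24 hours at 37 °C; nearly all actives have a fitted effect of over 55% in size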
Summary of the method: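 In this qHTS format, lymphoblastoid cells in complete medium receive test compound for a day at 37 C before ATP content is quantified by luciferase luminescence. Reported AC50 figures come from standard Hill-equation curve fitting.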

[13] = Cell Viability - LYMP2-019 (AID 973); further: nearly all actives have a fitted effect of over 55% in size
Summary of the method: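 AC50 values come from Hill-equation modelling of qHTS concentration-response curves, where viability is measured as luciferase-based ATP luminescence in the lymphoblastoid line after 24 hr compound exposure in complete culture medium.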

[14] = Cell Viability - LYMP2-021 (AID 974)
Summary of the method: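 In qHTS format, compounds are tested against 2500 lymphoblastoid cells per well for 24 h; viable cell number is inferred from ATP-driven luciferase light, and Hill-equation fitting yields AC50 values.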

[15] = Cell Viability - LYMP2-023 (AID 975)
Summary of the method: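 In this qHTS, ATP-based luciferase luminescence (CellTiter-Glo) is quantified in human lymphoblastoid cells after 24 hr compound treatment at 37 C; tetraoctylammonium bromide serves as positive control. Concentration-response curves are Hill-fitted to give AC50.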

[16] = Cell Viability - LYMP2-002 (AID 977);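 further: series mostly up to about 92 µM; compound exposure lasted 24 h at 37 °C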
Summary of the method: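 In this qHTS viability screen, 2500 human lymphoblastoid cells per well receive compound for 24 hr at 37 C, and luciferase-based ATP luminescence gives the viability signal. Tetraoctylammonium bromide serves as positive control.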

[17] = Cell Viability - LYMP2-006 (AID 978); further: series mostly up to about 92 µM; nearly all actives have a fitted effect of over 60% in size
Summary of the method: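 Concentration-dependent loss of intracellular ATP in a human lymphoblastoid line after 24 hr treatment at 37 C was measured by CellTiter-Glo luminescence, with AC50 values obtained from standard Hill-equation modelling.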

[18] = Cell Viability - LYMP2-007 (AID 979)
Summary of the method: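 Measured via luciferase-based ATP quantitation: lymphoblastoid cells, 24 hr compound exposure at 37 C, AC50 from Hill fits.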

[19] = Cell Viability - LYMP2-005 (AID 967); further: series mostly up to about 92 µM
Summary of the method: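 qHTS viability screen in LYMP2-005 cells: 24 h at 37 C with compound, ATP luminescence via CellTiter-Glo, AC50 from Hill curves.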

[20] = Cell Viability - LYMP2-025 (AID 976); further: series mostly up to about 92 µM
Summary of the method: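 Luminescent ATP readout after 24 hr treatment of a human lymphoblastoid line (LYMP2-025, 2500 cells/well, 37 C). Reagent developed 30 min at room temperature; AC50 fitted with the Hill equation.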

Measured: outcome

C=C1C[C@]23C[C@@]1(O)CC[C@H]2[C@@]12C=C[C@H](O)[C@@](C)(C(=O)O1)[C@H]2[C@@H]3C(=O)O
not listed: [19] | [20]
inactive: all other assays above

COc1ccc(CCC(=O)c2c(O)cc(O[C@@H]3O[C@H](CO)[C@@H](O)[C@H](O)[C@H]3O[C@@H]3O[C@@H](C)[C@H](O)[C@@H](O)[C@H]3O)cc2O)cc1O
inactive: all assays above
